Activity calls are given as the source filed them. The calls were made as follows: active = hit-call score of the fitted dose curve at least 0.9, where 1 is the maximum; inactive = score below 0.9.
What was measured:
[1] = APR_HepG2_CellCycleArrest_24hr: Apredica 24-hour HepG2 Assay for Cell Cycle Arrest (AID 2282905); conditions: imaging, actives raise or lower the signal;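 also: cell cycle arrest scored as ratio of 2N to 4N nuclear DNA content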
Summary of the method: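 HepG2 cells were exposed to compounds at 0.39–200 uM (ten concentrations, duplicate) in 0.5% v/v DMSO for 24 hr. After formaldehyde fixation and Triton permeabilization, Hoechst 33342-stained nuclei were imaged at 20x; DNA content was quantified, with bidirectional fitting against DMSO.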

[2] = APR_HepG2_StressKinase_1hr: Apredica 1-hour HepG2 Assay for Stress Kinase (AID 2282906); conditions: HepG2 stress kinase (phospho-c-Jun) imaging, actives raise or lower the signal
Summary of the method: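 HepG2 cells dosed 0.39-200 uM (0.5% DMSO) for 1 h, then formaldehyde-fixed. Stress kinase read by phospho-c-Jun immunofluorescence using high-content imaging; bidirectional fit vs DMSO.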

[3] = APR_HepG2_NuclearSize_24hr: Apredica 24-hour HepG2 Assay for Nuclear Size (AID 2282907); conditions: high-content imaging, actives raise or lower the signal
Summary of the method: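 HepG2 human liver cells were exposed for 24 hr to compounds at 0.39–200 uM (ten concentrations, duplicate) in 0.5% v/v DMSO. They were then formaldehyde-fixed, Triton-permeabilized and Hoechst 33342-stained, and nuclear diameter was imaged at 20x. Bidirectional fits were made against DMSO.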

[4] = APR_HepG2_CellLoss_24hr: Apredica 24-hour HepG2 Assay for Cell Loss (AID 2282908); conditions: high-content imaging;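 as to AC50: fit in both directions so a hit may be cell loss or gain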
Summary of the method: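 Compounds were tested at 0.39–200 uM in duplicate with 0.5% v/v DMSO final. Cells were then fixed in 3.7% formaldehyde, Hoechst 33342 nuclei were imaged at 20x by HCS, and cell number was fitted bidirectionally against DMSO.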

[5] = APR_HepG2_MitoticArrest_24hr: Apredica 24-hour HepG2 Assay for Mitotic Arrest (AID 2282910); conditions: high-content imaging, actives raise or lower the signal
Summary of the method: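 HepG2 cells, 24 h exposure at 0.39-200 uM (10 concentrations, duplicate, 0.5% DMSO). Fixed, stained for phospho-histone H3 with Hoechst; imaged by high-content microscopy, bidirectional fit versus DMSO.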

[6] = APR_HepG2_MitoMembPot_24hr: Apredica 24-hour HepG2 Assay for Mitochondrial Membrane Potential (AID 2282911); conditions: imaging, actives raise or lower the signal
Summary of the method: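 Cells are dosed for 24 hr across 0.39 to 200 uM with solvent held at 0.5% DMSO. They are then stained with 250 nM MitoTracker Red CMXRos for 30 min, fixed in 3.7% formaldehyde and imaged.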

[7] = APR_HepG2_MitoMass_24hr: Apredica 24-hour HepG2 Assay for Mitochondrial Mass (AID 2282912); conditions: high-content imaging, actives raise or lower the signal
Summary of the method: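 Human HepG2 liver cells were exposed for 24 hr to compounds at 0.39–200 uM (duplicates, 0.5% v/v DMSO final). They were stained live with 250 nM MitoTracker Red CMXRos for 30 min, fixed in 3.7% formaldehyde, and imaged by HCS fluorescence; signals were fitted bidirectionally against DMSO.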

[8] = APR_HepG2_p53Act_24hr: Apredica 24-hour HepG2 Assay for p53 Activation (AID 2282913); conditions: high-content imaging, actives raise or lower the signal;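 also: p53 protein immunofluorescence averaged per cell in HepG2 with Hoechst nuclei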
Summary of the method: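 Human HepG2 liver cells; 24 hr cpd treatment, 0.39–200 uM, 0.5% DMSO final. Fixed in 3.7% formaldehyde, permeabilized with 0.5% Triton X-100, stained with anti-p53/Cy5 plus Hoechst 33342. Six images per well at 20x; gain or loss vs DMSO.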

[9] = APR_HepG2_CellCycleArrest_72hr: Apredica 72-hour HepG2 Assay for Cell Cycle Arrest (AID 2282914); conditions: high-content imaging, actives raise or lower the signal
Summary of the method: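 Read-out is Hoechst-stained nuclear DNA content measured by automated fluorescence imaging (20x, six images per well), fitted in both directions relative to DMSO. Human HepG2 liver cells received 0.39–200 uM compound for 72 hr at 0.5% v/v DMSO.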

[10] = APR_HepG2_CellLoss_72hr: Apredica 72-hour HepG2 Assay for Cell Loss (AID 2282915); conditions: high-content imaging
Summary of the method: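 HepG2 cells exposed 72 h to compound at 0.39–200 uM (10 concentrations, duplicate) in 0.5% DMSO. Fixed with 3.7% formaldehyde and Hoechst 33342-stained. Imaged at 20x; nuclear count gives cell number, fitted bidirectionally versus DMSO.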

[11] = APR_HepG2_P-H2AX_72hr: Apredica 72-hour HepG2 Assay for H2AX Phosphorylation (AID 2282916); conditions: imaging, actives raise or lower the signal;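 also: phospho-histone H2A.x immunostain intensity per cell marking DNA damage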
Summary of the method: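 HepG2 human liver cells were exposed for 72 hr to compounds at 0.39–200 uM (10 concentrations, duplicate per plate) in 0.5% v/v DMSO. Fixed, permeabilized cells were immunolabeled for phospho-histone H2A.x with Hoechst 33342 and imaged by HCS fluorescence; bidirectional fit versus DMSO.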

[12] = APR_HepG2_MitoMembPot_72hr: Apredica 72-hour HepG2 Assay for Mitochondrial Membrane Potential (AID 2282917); conditions: imaging, actives raise or lower the signal
Summary of the method: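 HepG2 cells dosed 72 hr with compound at 0.39–200 uM in duplicate, 0.5% v/v DMSO final. Mitochondria stained with 250 nM MitoTracker Red CMXRos for 30 min before formaldehyde fixation, imaged by high-content fluorescence; bidirectional fit versus DMSO.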

[13] = APR_HepG2_MitoticArrest_72hr: Apredica 72-hour HepG2 Assay for Mitotic Arrest (AID 2282918); conditions: high-content imaging, actives raise or lower the signal
Summary of the method: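 Read-out is phospho-histone H3 immunofluorescence with Hoechst nuclear segmentation, imaged at 20x. Human HepG2 liver cells received ten concentrations (0.39–200 uM, final DMSO 0.5% v/v) for 72 hr before fixation. Gain or loss of signal was fitted relative to DMSO.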

[14] = APR_HepG2_P-H2AX_24hr: Apredica 24-hour HepG2 Assay for H2AX Phosphorylation (AID 2282920); conditions: high-content imaging, actives raise or lower the signal
Summary of the method: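 HepG2, 24 hr, cpd 0.39–200 uM (10 conc, duplicate), DMSO 0.5% v/v final. Fix 3.7% formaldehyde, Triton X-100 permeabilize, anti-phospho-H2A.x 1:200 + Hoechst 2 ug/mL. Imaged, bidirectional fit vs DMSO.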

[15] = APR_HepG2_StressKinase_72hr: Apredica 72-hour HepG2 Assay for Stress Kinase (AID 2282921); conditions: HepG2 stress kinase (phospho-c-Jun) imaging, actives raise or lower the signal
Summary of the method: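 Cells were exposed for 72 h to ten concentrations (0.39–200 uM, duplicate) at 0.5% v/v DMSO final, then fixed with 3.7% formaldehyde, permeabilized and immunostained for phospho-c-Jun (Cy3 secondary) with Hoechst nuclear counterstain.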

[16] = APR_HepG2_StressKinase_24hr: Apredica 24-hour HepG2 Assay for Stress Kinase (AID 2282922); conditions: HepG2 stress kinase (phospho-c-Jun) imaging, actives raise or lower the signal
Summary of the method: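 HepG2 cells exposed 24 h to 0.39–200 uM compound in duplicate (0.5% v/v DMSO final). Cells fixed in 3.7% formaldehyde, permeabilized and immunostained for phospho-c-Jun; read by high-content fluorescence imaging, fitted bidirectionally against DMSO.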

[17] = APR_HepG2_p53Act_72hr: Apredica 72-hour HepG2 Assay for p53 Activation (AID 2282923); conditions: high-content imaging, actives raise or lower the signal;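 also: average cellular p53 protein immunofluorescence intensity in HepG2 cells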
Summary of the method: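 Cells were dosed for 72 hr with compounds at 0.39–200 uM in duplicate (final DMSO 0.5% v/v), then fixed in 3.7% formaldehyde, permeabilized with Triton X-100 and immunostained for p53 (Cy5) with Hoechst 33342 nuclear counterstain.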

[18] = APR_HepG2_MitoMass_72hr: Apredica 72-hour HepG2 Assay for Mitochondrial Mass (AID 2282924); conditions: high-content imaging, actives raise or lower the signal;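 also: MitoTracker Red CMXRos stain intensity per cell imaged as mitochondrial mass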
Summary of the method: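 HepG2 cells dosed 72 hr at 0.39–200 uM (0.5% DMSO), in duplicate. MitoTracker Red CMXRos 250 nM loaded 30 min before formaldehyde fixation; high-content fluorescence imaging, bidirectional fit versus DMSO.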

[19] = APR_HepG2_MicrotubuleCSK_72hr: Apredica 72-hour HepG2 Assay for Microtubule CSK Stabilty (AID 2282919); conditions: HepG2 microtubule cytoskeleton, high-content imaging, actives raise or lower the signal
Summary of the method: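 HepG2 cells were exposed 72 hr to compound at 0.39–200 uM in duplicate (0.5% DMSO final), then fixed and permeabilized. Alpha-tubulin immunofluorescence was imaged by high-content microscopy, with bidirectional fitting against DMSO and taxol as positive control.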

Measured: AC50

CCON=C(CC)C1=C(O)CC(c2c(C)cc(C)cc2C)CC1=O (stereo not given)
not listed: [19]
inactive: all other assays above

COP(=S)(OC)Oc1nc(Cl)c(Cl)cc1Cl
active: [10] 151 µM
not listed: [19]
inactive: all other assays above

COc1ccc(C(c2ccc(OC)cc2)C(Cl)(Cl)Cl)cc1
active: [4] 60.5 µM | [10] 72.7 µM | [11] 98.2 µM | [13] 65 µM | [17] 76.4 µM
not listed: [19]
inactive: all other assays above

CNC(=S)S
active: [1] 20.5 µM | [4] 80.1 µM | [5] 85.2 µM | [10] 36.7 µM | [11] 11.3 µM | [13] 13.5 µM | [14] 32.9 µM
not listed: [19]
inactive: all other assays above

CC1COC(Cn2cncn2)(c2ccc(Oc3ccc(Cl)cc3)cc2Cl)O1 (stereo not given)
active: [4] 94.7 µM | [5] 94.4 µM | [6] 105 µM | [9] 64.3 µM | [10] 10.6 µM | [12] 52.6 µM | [18] 60.6 µM
not listed: [19]
inactive: all other assays above

CCCCNC(=O)n1c(NC(=O)OC)nc2ccccc21
active: [1] 22.7 µM | [4] 12.4 µM | [9] 17 µM | [10] 8.47 µM | [14] 23.6 µM | [16] 45.6 µM | [18] 13 µM
not listed: [19]
inactive: all other assays above

N#CC(CCc1ccc(Cl)cc1)(Cn1cncn1)c1ccccc1 (stereo not given)
active: [4] 102 µM | [5] 106 µM | [8] 103 µM | [14] 111 µM
not listed: [19]
inactive: all other assays above

CCCC1COC(Cn2cncn2)(c2ccc(Cl)cc2Cl)O1 (stereo not given)
active: [6] 12.8 µM | [9] 100 µM | [10] 76 µM
not listed: [19]
inactive: all other assays above

C=CC1(C)OC(=O)N(c2cc(Cl)cc(Cl)c2)C1=O (stereo not given)
not listed: [19]
inactive: all other assays above

CN(C)C(=S)SSC(=S)N(C)C
active: [2] 3.07 µM | [4] 2.3 µM | [9] 0.039 µM | [10] 0.153 µM | [11] 0.0895 µM | [13] 19.8 µM | [14] 1.78 µM
not listed: [19]
inactive: all other assays above

CC1=C(C(=O)Nc2ccccc2)SCCO1
not listed: [19]
inactive: all other assays above

CCCCC(CC)COC(=O)c1ccccc1C(=O)OCC(CC)CCCC (stereo not given)
not listed: [19]
inactive: all other assays above

CCOC(=O)CC(SP(=S)(OC)OC)C(=O)OCC (stereo not given)
active: [10] 109 µM
inactive: all other assays above

— PubChem BioAssay (EPA / NIEHS)
